# Inconclusive results are not listed. Entries that show only a call come without a potency. Unmarked numbers belong to inactive results. The source made the active and inactive calls. The call rests on the fitted dose curve; in most records, active means well fitted cell-killing curve with a large enough effect; inconclusive means small, poorly fitted or top-dose-only effect, or effect the other way; inactive means flat fitted curve, though single readings scatter.
# Tested on: Tov-21-G
# Assay: Primary qHTS to identify gynecologic anti-cancer compounds using libraries of approved drugs and bioactive compounds (AID 1345084); further: nearly all actives have a fitted effect of over 55% in size
# Details: Gynecologic cancer cell panel viability, ATPlite luminescence, 48 h; series mostly up to 57.5 µM
# In short: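 Measured: luminescence after ATPlite addition (15 min, RT). Exposure: 48 h, 37 C, 5% CO2.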
SMILES,Potency,"activity change, negative = cytotoxicity"
CC(C)=CCC/C(C)=C/CO[C@@H]1O[C@H](CO[C@@H]2OC[C@](O)(CO)[C@H]2O)[C@@H](O)[C@H](O)[C@H]1O,inactive,
C[C@]1(OC(=O)/C=C/c2ccc(O)cc2)C[C@@H](O)[C@]2(O)C=CO[C@@H](O[C@@H]3O[C@H](CO)[C@@H](O)[C@H](O)[C@H]3O)C12 (some centres undefined),inactive,
CC[C@H]1OC(=O)[C@H](C)C(=O)[C@H](C)[C@@H](OC2O[C@H](C)C[C@H](N(C)C)[C@H]2O)[C@@H](C)C[C@@H](C)C(=O)/C=C/[C@]1(C)O (some centres undefined),inactive,
CC1(C)[C@@H]2CC=C(CO[C@@H]3O[C@H](CO[C@@H]4OC[C@H](O)[C@H](O)[C@H]4O)[C@@H](O)[C@H](O)[C@H]3O)[C@H]1C2,inactive,
COc1cc(O)cc(C)c1C(=O)O[C@H]1[C@@H](O)[C@@H](n2ccc(=O)[nH]c2=O)O[C@@H]1CO,inactive,
CCC1OC(=O)C(C)CC(C)C(=O)/C(C)=C/C(C)C(=O)/C=C/C1(C)O (centres undefined),inactive,
CC(C)CC(=O)O[C@@H]1O[C@H](CO)[C@@H](O[C@H]2O[C@H](C)[C@@H](N[C@H]3C=C(CO)[C@@H](O[C@H]4O[C@H](CO)[C@@H](O[C@H]5O[C@H](CO)[C@@H](O[C@H]6O[C@H](CO)[C@@H](O)[C@H](O)[C@H]6O)[C@H](O)[C@H]5O)[C@H](O)[C@H]4O)[C@H](O)[C@H]3O)[C@H](O)[C@H]2O)[C@H](O)[C@H]1O,,2.23% [at 11.6 µM]
CC1=CCC[C@@H]2[C@@](C)(CCc3ccoc3)[C@H](C(=O)O)CC[C@@]12C,inactive,
CCN(CCN(C)C)C(=O)CNCc1cc(C(N)=O)ccn1,inactive,
O=C(NCC(=O)N1CCCC1)Nc1ccc2ccccc2c1,inactive,
NCCCCN(Cc1nc2ccccc2[nH]1)[C@H]1CCCc2cccnc21,inactive,
C[C@@H]1O[C@@H](O[C@@H]2[C@@H](O)[C@H](O[C@H]3[C@H](O[C@H]4CC[C@@]5(C)C(CC[C@]6(C)C5CC=C5[C@@H]7CC(C)(C)CC[C@]7(C(=O)O[C@@H]7O[C@H](CO)[C@@H](O)[C@H](O)[C@H]7O)CC[C@]56C)C4(C)C)O[C@H](C(=O)O)[C@@H](O)[C@@H]3O)OC[C@H]2O)[C@H](O)[C@H](O)[C@H]1O (some centres undefined),,1.4% [at 11.6 µM]
O=C(O)C[C@H]1CCC(=O)[C@@H]1C/C=C\CCO,inactive,
CC(/C=C/C=C(\C)C(=O)O[C@@H]1O[C@H](CO[C@@H]2O[C@H](CO)[C@@H](O)[C@H](O)[C@H]2O)[C@@H](O)[C@H](O)[C@H]1O)=C\C=C\C=C(C)\C=C\C=C(/C)C(=O)O[C@@H]1C[C@](O)(C(=O)O)C[C@@H](O)[C@H]1OC(=O)/C=C/c1ccc(O)c(O)c1,,0.602% [at 11.6 µM]
COc1cc(CC2COC(c3ccc(OC4OC(CO)C(O)C(O)C4O)c(OC)c3)C2CO)ccc1O (centres undefined),inactive,
CCC(C)/C=C(C)/C=C/C1=CC2=C(Cl)C(=O)C(C)(O)C(=O)C2(O)C(OC)O1 (centres undefined),inactive,
C=C1C[C@H](O)[C@@H](O)[C@@]2(C)C1[C@@H](O)[C@H]1OC(=O)C3[C@@H](C)[C@@H](O)[C@H](O)C2[C@]31C (some centres undefined),inactive,
COc1ccc(/C=C/C(N)=O)cc1OC,inactive,
CC(=O)/C=C/[C@H]1[C@](C)(O)[C@@H](O)[C@H](O)C2C(C)(C)CCC[C@@]21C (some centres undefined),inactive,
CC(=O)OC/C(=C/C(=O)O)CC[C@@H]1C(C)=CC(=O)[C@@H]2C(C)(C)CCC[C@@]12C,inactive,

SMILES,Potency,"activity change, negative = cytotoxicity"
CC1=CCC[C@@H]2[C@](CCc3ccoc3)(C(=O)O)[C@H](C)CC[C@@]12C,inactive,
CC(=O)c1ccc(O[C@@H]2O[C@H](CO[C@@H]3OC[C@@H](O)[C@H](O)[C@H]3O)[C@@H](O)[C@H](O)[C@H]2O)cc1,inactive,
C=C(C)C(O)COc1ccc(CC(=O)O)cc1 (centres undefined),inactive,
N#Cc1cccc(-c2c[nH]c3ncnc(N4CCOCC4)c23)c1,inactive,
On1ncc(C2CCNCC2)c1-c1cccc(-c2ccccc2)c1,inactive,
COCC1OC(OC(C)(C)C2CCC3(C)C=C(C4CCC5C4(C)CC(O)C4OC(C(C)(C)O)CCC45C)CCC3O2)C(NC(C)=O)C(O)C1O (centres undefined),inactive,
CC1CC(=O)C2C(O)(C1)CC(O)C13OC1c1c(O)cccc1C(=O)C23O (centres undefined),inactive,
Cc1cccc(NC(=O)CN2CCC(c3ccccn3)CC2)c1,inactive,
C[C@@H]1O[C@@H](OC(=O)Cc2ccccc2)[C@H](O)[C@H](O)[C@H]1O,inactive,
CC(C)c1ccc2c(c1)CCC1[C@](C)(C(=O)O)CCC[C@]21C (some centres undefined),inactive,
O=C(O)c1ccc(NC(=O)[C@H](CC2CCCC2)n2cnc(C(F)(F)F)c2)nc1,inactive,
C/C(=C/CO)CC[C@H]1[C@]2(C)C[C@H](O)CC(C)(C)[C@H]2CC[C@]1(C)O,inactive,
O=C(OC[C@H]1O[C@H](O[C@]2(CO)O[C@H](CO)[C@@H](O)[C@@H]2O)[C@H](O)[C@@H](O)[C@@H]1O)c1ccc(O)cc1,inactive,
CC(C)C1CCC(C(=O)N[C@@H](Cc2ccccc2)C(=O)O)CC1 (some centres undefined),inactive,
C[C@@H]1O[C@@H](OC[C@H]2O[C@@H](OCc3ccccc3)[C@H](O)[C@@H](O)[C@@H]2O)[C@H](O)[C@H](O)[C@H]1O,inactive,
CCC[C@H](N[C@@H](C)C(=O)N1[C@H](C(=O)O)C[C@@H]2CCCC[C@@H]21)C(=O)O,inactive,
C=C1C[C@]23C[C@H]1CC[C@H]2[C@]1(C)CC[C@H](O)[C@@](C)(C(=O)O)[C@H]1[C@@H]3C(=O)O,inactive,
COC(=O)[C@H](O)[C@H]1C(C)(C)[C@H](OC(C)=O)[C@@]2(O)C(=O)[C@]1(C)C1CC[C@]3(C)C(CC(=O)O[C@H]3c3ccoc3)[C@]13O[C@@H]32 (some centres undefined),inactive,
COC(=O)C1(C)CCCC2(C)c3ccc(C(C)C)cc3C(O)C(O)C12 (centres undefined),inactive,
